“And” between values parts separate entries of the source, which are not always exact repeats. Identical values can stand only once. Records with an inconclusive call do not appear. The source made the active and inactive calls. Unless noted, calls follow the shape of the dose curve; as a rule, active = well fitted curve in the direction sought with a large enough effect in the repeat runs; inconclusive = weak or mixed curves; inactive = no such curve, though single readings can be large; an effect the other way counts as inactive or inconclusive.
What was measured:
[1] = qHTS assay for small molecule agonists of the p53 signaling pathway (AID 651631; calls by dose curve; also: nearly all actives have a fitted effect of over 15% in size)
In short: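 Read-out is beta-lactamase FRET fluorescence measured 2 h after substrate addition at room temperature, in HCT-116 cells with a p53 response element-driven reporter exposed to compounds for 16 h at 37 °C.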

[2] = qHTS assay for small molecule agonists of the p53 signaling pathway - cell viability (AID 651633; calls by dose curve;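 also: p53RE-bla HCT reporter cells with a stable beta-lactamase p53 reporter; nearly all actives have a fitted effect of over 30% in size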)
In short: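 p53RE-bla cells were treated with compound for 16 hours at 37 C. Cytotoxicity was then measured as CellTiter-Glo luminescence after 30 min at room temperature.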

[3] = qHTS assay for small molecules that induce genotoxicity in human embryonic kidney cells expressing luciferase-tagged ATAD5 - cell viability (AID 651634; calls by dose curve; also: nearly all actives have a fitted effect of over 25% in size)
In short: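 HEK293T cells expressing luciferase-tagged ATAD5 were exposed to compound or DMSO for 15.5 hr at 37C, 5% CO2. Viability was then read as live-cell protease activity by CellTiter-Fluor fluorescence after 30 min at 37C.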

[4] = qHTS assay for small molecule disruptors of the mitochondrial membrane potential - cell viability (AID 720634; calls by dose curve;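 also: human HepG2 liver cancer cells; nearly all actives have a fitted effect of over 20% in size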)
In short: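 HepG2 cells seeded overnight at 37 C, then exposed to compound or DMSO for 1 hr at 37 C, 5% CO2. m-MPI dye added, then CellTiter-Glo for 30 min at room temperature; viability read as ATP luminescence.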

[5] = qHTS assay for small molecule disruptors of the mitochondrial membrane potential (AID 720635); also: potency is read from the fitted curve at half-maximal effect
In short: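 HepG2 cells exposed to compound 1 hr at 37C, then Mito-MPS dye 30 min. Ratio read of aggregate (540/590 nm) versus monomer (490/535 nm) fluorescence.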

[6] = qHTS assay to test for compound auto fluorescence at 590 nm (red) in HepG2 cells (AID 720674)
In short: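 Fluorescence at 590 nm emission following 540 nm excitation was recorded from HepG2 wells one hour after compound transfer, with DMSO-only wells as vehicle and Rose Bengal sodium equivalency as the scale.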

[7] = qHTS assay to test for compound auto fluorescence at 535 nm (green) in HepG2 cells (AID 720675)
[8] = qHTS assay to test for compound auto fluorescence at 460 nm (blue) in HEK293 cells (AID 720678)
In short: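 HEK293, 2,000 cells/well, 10% dialyzed FBS; attach 4-5 hr 37C; pin compound or DMSO; o/n 37C/5% CO2; fluorescence 405/460 nm; triamterene-equivalent units.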

[9] = qHTS assay to test for compound auto fluorescence at 590 nm (red) in HEK293 cells (AID 720679)
In short: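 Intensity at 540nm excitation and 590nm emission is reported as Rose Bengal sodium-equivalent autofluorescence. Measurements followed overnight exposure (37C, 5% CO2) of HEK293 cells, 2,000 per well, to 23 nL compound.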

[10] = qHTS assay to test for compound auto fluorescence at 535 nm (green) in HEK293 cells (AID 720680)
[11] = qHTS assay to test for compound auto fluorescence at 460 nm (blue) in HEK293 cell free culture (AID 720681)
In short: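 Compounds were added to cell-free DMEM with 10% FBS and fluorescence read directly. The blue channel used 405 nm excitation and 460 nm emission, with triamterene as the reference fluorophore.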

[12] = qHTS assay to test for compound auto fluorescence at 535 nm (green) in HEK293 cell free culture (AID 720682)
In short: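 Fluorescein serves as the green reference fluorophore; each compound's intrinsic emission at 535 nm (excitation 485 nm) is reported as an equivalent amount of that dye, measured in serum-containing DMEM without cells.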

[13] = qHTS assay to test for compound auto fluorescence at 590 nm (red) in HEK293 cell free culture (AID 720683)
In short: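 Cell-free wells of DMEM with 10% FBS received compound, and intrinsic fluorescence was read at excitation/emission 540/590 nm. Values expressed as equivalence to Rose Bengal sodium.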

[14] = qHTS assay to test for compound auto fluorescence at 590 nm (red) in HepG2 cell free culture (AID 720684)
In short: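 Compound was pinned into wells holding MEM with 10% FBS and no cells, and red fluorescence was read at Ex/Em 540/590 nm. Signal is expressed as auto fluorescence equivalency relative to Rose Bengal sodium.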

[15] = qHTS assay to test for compound auto fluorescence at 460 nm (blue) in HepG2 cell free culture (AID 720685)
In short: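 Compound (23 nL) or DMSO pinned into cell-free MEM with 10% FBS; blue fluorescence read at 405/460 nm excitation/emission, expressed as auto-fluorescence equivalency to triamterene.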

[16] = qHTS assay to test for compound auto fluorescence at 535 nm (green) in HepG2 cell free culture (AID 720686)
[17] = qHTS assay to test for compound auto fluorescence at 460 nm (blue) in HepG2 cells (AID 720687)
In short: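 HepG2 cells in MEM with 10% FBS, attached overnight at 37 C, were exposed to compound or DMSO for 1 hr at 37 C, 5% CO2. Blue fluorescence was read at 405/460 nm, with triamterene as reference fluorophore.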

[18] = qHTS assay for small molecules that induce genotoxicity in human embryonic kidney cells expressing luciferase-tagged ATAD5 (AID 651632); also: nearly all actives have a fitted effect of over 15% in size
In short: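 HEK293T cells carrying a luciferase reporter tagged to ATAD5 were exposed to compound or DMSO vehicle for 16 hr at 37C, 5% CO2. Amplite was added, and after 30 min at room temperature luciferase activity was read as a marker of ATAD5 induction.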

[19] = target: Glucocorticoid receptor (Homo sapiens) (UniProt P04150); assay: qHTS assay to identify small molecule agonists of the glucocorticoid receptor (GR) signaling pathway (AID 720691; active = well fitted activation curve with a large enough effect in the signal ratio in the repeat runs, not every such curve was filed as active; the % refers to the signal ratio; also: potency is read from the fitted curve at half-maximal effect); conditions: GR-bla HeLa, beta-lactamase reporter ratio, 18 h; activation: at 62.4 µM (top of the series)
In short: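 GR-bla HeLa cells (beta-lactamase reporter under glucocorticoid response element) were plated 4 h at 37 C/5% CO2, given compounds in DMSO, and incubated 18 h at 37 C. LiveBLAzer B/G FRET substrate was added for 2 h at room temperature, then fluorescence intensity read.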

[20] = target: Glucocorticoid receptor (Homo sapiens) (UniProt P04150); assay: qHTS assay to identify small molecule antagonists of the glucocorticoid receptor (GR) signaling pathway (AID 720692; active = well fitted inhibition curve with a large enough effect in the signal ratio in the repeat runs, not every such curve was filed as active; the % refers to the signal ratio)
In short: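 GR-bla HeLa cells (beta-lactamase reporter under glucocorticoid response element) were pre-plated 4 h at 37 C, treated with compounds plus 5 nM dexamethasone (final) for 18 h, then read by LiveBLAzer B/G FRET fluorescence after 2 h.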

Measured: Potency

Glucocorticoid receptor (Homo sapiens), sequence (P04150 whole entry, looked up): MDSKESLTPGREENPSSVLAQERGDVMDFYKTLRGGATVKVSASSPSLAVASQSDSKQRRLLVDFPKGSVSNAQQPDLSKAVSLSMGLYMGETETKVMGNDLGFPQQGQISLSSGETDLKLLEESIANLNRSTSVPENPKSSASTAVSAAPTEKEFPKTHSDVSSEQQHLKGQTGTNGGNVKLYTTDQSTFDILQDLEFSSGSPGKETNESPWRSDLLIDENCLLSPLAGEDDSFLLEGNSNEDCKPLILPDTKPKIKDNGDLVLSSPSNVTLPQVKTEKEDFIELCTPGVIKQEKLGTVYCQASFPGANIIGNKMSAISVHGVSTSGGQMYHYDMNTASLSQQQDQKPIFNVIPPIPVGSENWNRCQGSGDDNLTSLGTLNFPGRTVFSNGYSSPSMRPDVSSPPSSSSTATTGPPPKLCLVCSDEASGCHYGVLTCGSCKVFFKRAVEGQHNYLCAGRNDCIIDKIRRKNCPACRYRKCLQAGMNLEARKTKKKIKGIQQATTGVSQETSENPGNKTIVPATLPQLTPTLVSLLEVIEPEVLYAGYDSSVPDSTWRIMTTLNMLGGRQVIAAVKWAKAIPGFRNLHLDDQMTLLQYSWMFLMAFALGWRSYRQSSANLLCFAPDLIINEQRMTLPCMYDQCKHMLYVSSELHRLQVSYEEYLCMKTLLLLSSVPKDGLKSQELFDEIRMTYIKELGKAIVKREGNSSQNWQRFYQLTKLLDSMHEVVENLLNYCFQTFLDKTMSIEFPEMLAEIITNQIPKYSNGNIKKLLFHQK

CCCCCCCCCCCCc1ccccc1
not listed: [18] | [19] | [20]
inactive: all other assays above

C=CCNC(N)=S
not listed: [5] | [9] | [19] | [20]
inactive: all other assays above

C/C=C1/CC2C=CC1C2 (stereo not drawn)
not listed: [5]
inactive: all other assays above

C=CCOC(=O)c1ccccc1C(=O)OCC=C
not listed: [5] | [9] | [19] | [20]
inactive: all other assays above

CCCCCCCCCCCCCCCO
not listed: [4] | [5] | [19] | [20]
inactive: all other assays above

OCCOCCN1CCN(C2=Nc3ccccc3Sc3ccccc32)CC1
not listed: [5] | [18] | [19] | [20]
inactive: all other assays above

C=C(C)C(=O)OCCOCCOCCOC(=O)C(=C)C
not listed: [8]
inactive: all other assays above

CC(C)(C)[C@@H](O)[C@@H](Cc1ccc(Cl)cc1)n1cncn1
not listed: [5]
inactive: all other assays above

CN(C)CCOCCN(C)C
not listed: [5]
inactive: all other assays above

COc1cc(Cc2cnc(N)nc2N)cc(OC)c1OC
not listed: [3] | [9]
inactive: all other assays above

Oc1cccc2ccccc12
active: [5] 28 µM and 19.3 µM
not listed: [4]
inactive: all other assays above

CCCCCCOCCO
not listed: [8]
inactive: all other assays above

Cc1cnc(C(=O)NCCc2ccc(S(=O)(=O)NC(=O)NC3CCCCC3)cc2)cn1
not listed: [5]
inactive: all other assays above

C[C@H]1C[C@@H]2[C@H]([C@@H](O)C[C@@]3(C)[C@H]2CC[C@]3(O)C(=O)CO)[C@@]2(C)C=CC(=O)C=C12
not listed: [5] | [8] | [19] | [20]
inactive: all other assays above

CCCCN(CCCC)CCCC
not listed: [4] | [5] | [9]
inactive: all other assays above

COc1ccc(Cl)cc1C(=O)NCCc1ccc(S(=O)(=O)NC(=O)NC2CCCCC2)cc1
not listed: [5] | [9] | [19] | [20]
inactive: all other assays above

CC(=O)OCC(=O)[C@@]12N=C(C)O[C@@H]1C[C@H]1[C@@H]3CCC4=CC(=O)C=C[C@]4(C)[C@H]3[C@@H](O)C[C@@]12C
active: [19] 425 nM and 155 nM
not listed: [5] | [18] | [20]
inactive: all other assays above

Reference: PubChem BioAssay (Tox21)
